# Values without a mark were called inactive. Results filed as inconclusive are left out. Where a call stands in place of a potency, no number is given. Active and inactive are the calls of the source. Unless noted, calls follow the shape of the dose curve; as a rule, active = well fitted curve in the direction sought with a large enough effect; inconclusive = small, poorly fitted or top-dose-only effect, or another doubt; inactive = no such curve, though single readings can be large; an effect the other way counts as inactive or inconclusive.
# Assays:
# C33A = assay: Primary qHTS to identify gynecologic anti-cancer compounds using libraries of approved drugs and bioactive compounds (AID 1345084); conditions: Gynecologic cancer cell panel viability, ATPlite luminescence, 48 h; series mostly up to 57.5 µM; also: nearly all actives have a fitted effect of over 55% in size
# Summary of the method: (§1)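 Luminescence from the ATPlite ATP-monitoring reagent indicates viable cell number; lower signal means cytotoxicity. Cells received compound 16 h after seeding and were exposed for 48 h across five concentrations.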
# CASKI = assay: as above; conditions: Gynecologic cancer cell panel viability, ATPlite luminescence, 48 h; series mostly up to 57.5 µM
# Summary of the method: as §1
# Es-2 = assay: as above; conditions: Gynecologic cancer cell panel viability, ATPlite luminescence, 48 h; series mostly up to 57.5 µM
# Summary of the method: as §1
# HeLa = assay: as above; conditions: Gynecologic cancer cell panel viability, ATPlite luminescence, 48 h; series mostly up to 57.5 µM
# Summary of the method: as §1
# Hek293T = assay: as above; conditions: Gynecologic cancer cell panel viability, ATPlite luminescence, 48 h, control line for the selectivity index; series mostly up to 57.5 µM
# Summary of the method: as §1
# JEG-3 = assay: as above; conditions: Gynecologic cancer cell panel viability, ATPlite luminescence, 48 h; series mostly up to 57.5 µM
# Summary of the method: as §1
# OV90 = assay: as above; conditions: Gynecologic cancer cell panel viability, ATPlite luminescence, 48 h; series mostly up to 57.5 µM
# Summary of the method: as §1
# PA-1 = assay: as above; conditions: Gynecologic cancer cell panel viability, ATPlite luminescence, 48 h; series mostly up to 57.5 µM
# Summary of the method: as §1
# SKOV3 = assay: as above; conditions: Gynecologic cancer cell panel viability, ATPlite luminescence, 48 h; series mostly up to 57.5 µM
# Summary of the method: as §1
# Tov-21-G = assay: as above; conditions: Gynecologic cancer cell panel viability, ATPlite luminescence, 48 h; series mostly up to 57.5 µM
# Summary of the method: as §1
# Tov112D = assay: as above; conditions: Gynecologic cancer cell panel viability, ATPlite luminescence, 48 h; series mostly up to 57.5 µM
# Summary of the method: as §1
# [1] = Drug repurposing screens with cells derived from glioblastoma tumor samples (AID 1345199); conditions: GBM patient neurospheres viability, ATP luminescence, 48 h; also: nearly all actives have a fitted effect of over 40% in size; also: potency is read from the fitted curve at half-maximal effect
# Summary of the method: (§2)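 Four patient lines of CD133+ GBM neurospheres were screened at several concentrations; hits were retested in those lines plus three slower-growing GBM lines, using 48-hour treatment and ATP-based viability.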
# astro = assay: as above; conditions: viability, ATP luminescence, 48 h; series mostly up to 45.9 µM
# Summary of the method: as §2
# [2] = target: Nuclear receptor subfamily 1 group I member 2 (Rattus norvegicus) (UniProt Q9R1A7); assay: qHTS assay for small molecule activators of the rat pregnane X receptor (rPXR) signaling pathway (AID 651751; call rule not given here); conditions: rPXR reporter cells, luciferase (One-Glo), 24 h
# Sequence of Nuclear receptor subfamily 1 group I member 2 (Rattus norvegicus) (Q9R1A7 whole entry, looked up): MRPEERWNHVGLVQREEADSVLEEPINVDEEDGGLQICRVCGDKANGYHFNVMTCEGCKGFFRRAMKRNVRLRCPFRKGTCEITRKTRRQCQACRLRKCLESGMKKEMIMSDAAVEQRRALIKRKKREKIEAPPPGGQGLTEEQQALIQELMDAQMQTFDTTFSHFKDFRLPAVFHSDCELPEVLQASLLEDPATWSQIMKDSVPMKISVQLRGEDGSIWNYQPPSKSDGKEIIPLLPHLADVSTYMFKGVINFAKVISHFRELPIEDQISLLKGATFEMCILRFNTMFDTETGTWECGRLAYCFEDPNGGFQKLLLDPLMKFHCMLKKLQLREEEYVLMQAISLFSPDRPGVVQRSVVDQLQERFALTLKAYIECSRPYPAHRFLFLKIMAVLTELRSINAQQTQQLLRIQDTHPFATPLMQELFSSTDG
# [3] = qHTS assay for small molecule activators of the human pregnane X receptor (PXR) signaling pathway (AID 720659; call rule not given here)
# CAOV3 = assay: Primary qHTS to identify gynecologic anti-cancer compounds using libraries of approved drugs and bioactive compounds (AID 1345084); conditions: Gynecologic cancer cell panel viability, ATPlite luminescence, 48 h; series mostly up to 57.5 µM; also: nearly all actives have a fitted effect of over 55% in size
# Summary of the method: as §1
# [4] = at 45.9 µM (top of the series), tumour line B
# [5] = at 45.9 µM (top of the series), tumour line D
# [6] = at 46 µM (top of the series), tumour line A
# [7] = at 46.1 µM (top of the series), tumour line C
# [8] = at 20 µM (top of the series), tumour line C
# [9] = at 21.2 µM (top of the series), tumour line B
# [10] = at 21.2 µM (top of the series), tumour line D
compound,measurement,setting,value
CC(=O)Nc1ccc(C(=O)O)cc1,outcome,C33A,inactive
same,outcome,CASKI,inactive
same,outcome,Es-2,inactive
same,outcome,HeLa,inactive
same,outcome,Hek293T,inactive
same,outcome,JEG-3,inactive
same,Potency,OV90,inactive
same,outcome,PA-1,inactive
same,outcome,SKOV3,inactive
same,outcome,Tov-21-G,inactive
same,outcome,Tov112D,inactive
same,"activity, negative = cell killing",[1]; [4],-15.7%
same,"activity, negative = cell killing",[1]; [5],14.1%
same,"activity, negative = cell killing",[1]; [6],-33.2%
same,"activity, negative = cell killing",[1]; [7],-22.1%
same,outcome,astro,inactive
same,max response,[2],0.613%
same,outcome,[3],inactive
COc1ccc(NS(=O)(=O)c2ccc(N)cc2)nn1,outcome,C33A,inactive
same,outcome,CAOV3,inactive
same,outcome,CASKI,inactive
same,outcome,Es-2,inactive
same,outcome,HeLa,inactive
same,outcome,Hek293T,inactive
same,outcome,JEG-3,inactive
same,outcome,PA-1,inactive
same,outcome,SKOV3,inactive
same,outcome,Tov-21-G,inactive
same,outcome,Tov112D,inactive
same,"activity, negative = cell killing",[1]; [8],-22.2%
same,"activity, negative = cell killing",[1]; [9],-14.9%
same,"activity, negative = cell killing",[1]; [10],-7.76%
same,"activity, negative = cell killing","[1]; at 21.3 µM (top of the series), tumour line A",-20.5%
same,outcome,astro,inactive
OC(CCN1CCCC1)(c1ccccc1)C1CCCCC1 (stereo unspecified),outcome,C33A,inactive
same,outcome,CAOV3,inactive
same,outcome,CASKI,inactive
same,outcome,Es-2,inactive
same,outcome,HeLa,inactive
same,outcome,Hek293T,inactive
same,outcome,JEG-3,inactive
same,outcome,PA-1,inactive
same,outcome,SKOV3,inactive
same,outcome,Tov-21-G,inactive
same,outcome,Tov112D,inactive
same,"activity, negative = cell killing",[1]; [8],3.06%
same,"activity, negative = cell killing",[1]; [9],-6.65%
same,"activity, negative = cell killing",[1]; [10],-11.6%
same,outcome,astro,inactive
CCC(C)(CN(C)C)OC(=O)c1ccccc1 (stereo unspecified),outcome,C33A,inactive
same,outcome,CASKI,inactive
same,outcome,Es-2,inactive
same,outcome,HeLa,inactive
same,outcome,Hek293T,inactive
same,outcome,JEG-3,inactive
same,Potency,OV90,inactive
same,outcome,PA-1,inactive
same,outcome,SKOV3,inactive
same,outcome,Tov-21-G,inactive
same,outcome,Tov112D,inactive
same,"activity, negative = cell killing",[1]; [8],-12.8%
same,"activity, negative = cell killing",[1]; [9],-2.39%
same,"activity, negative = cell killing",[1]; [10],-5.13%
same,outcome,astro,inactive
CC(=O)N[C@@H](Cc1ccc(O)cc1)C(=O)O,outcome,C33A,inactive
same,outcome,CASKI,inactive
same,outcome,Es-2,inactive
same,outcome,HeLa,inactive
same,outcome,Hek293T,inactive
same,outcome,JEG-3,inactive
same,Potency,OV90,inactive
same,outcome,PA-1,inactive
same,outcome,SKOV3,inactive
same,outcome,Tov-21-G,inactive
same,outcome,Tov112D,inactive
same,"activity, negative = cell killing",[1]; [4],-9.92%
same,"activity, negative = cell killing",[1]; [5],-7.49%
same,"activity, negative = cell killing",[1]; [7],6.62%
same,outcome,astro,inactive
COc1ccc2cc(CCC(C)=O)ccc2c1,outcome,C33A,inactive
same,outcome,CAOV3,inactive
same,outcome,CASKI,inactive
same,outcome,Es-2,inactive
same,outcome,HeLa,inactive
same,outcome,PA-1,inactive
same,outcome,Tov-21-G,inactive
same,outcome,Tov112D,inactive
same,"activity, negative = cell killing",[1]; [9],-27.9%
Cc1c(Cn2ccnc2)c2ccccc2n1CCC(=O)O,outcome,C33A,inactive
same,outcome,CASKI,inactive
same,outcome,Es-2,inactive
same,outcome,HeLa,inactive
same,outcome,Hek293T,inactive
same,outcome,JEG-3,inactive
same,Potency,OV90,inactive
same,outcome,PA-1,inactive
same,outcome,Tov-21-G,inactive
same,outcome,Tov112D,inactive
same,"activity, negative = cell killing",[1]; [4],1.3%
same,"activity, negative = cell killing",[1]; [5],-4.06%
same,"activity, negative = cell killing",[1]; [6],-28%
same,"activity, negative = cell killing",[1]; [7],-6.27%
same,outcome,astro,inactive
C[C@@H](c1ncncc1F)C(O)(Cn1cncn1)c1ccc(F)cc1F (stereo partly specified),outcome,C33A,inactive
same,outcome,CAOV3,inactive
same,outcome,CASKI,inactive
same,outcome,Es-2,inactive
same,outcome,HeLa,inactive
same,outcome,Hek293T,inactive
same,outcome,JEG-3,inactive
same,outcome,PA-1,inactive
same,outcome,SKOV3,inactive
same,outcome,Tov-21-G,inactive
same,outcome,Tov112D,inactive
same,"activity, negative = cell killing",[1]; [4],-6.32%
same,"activity, negative = cell killing",[1]; [5],-23.3%
same,"activity, negative = cell killing",[1]; [7],6.65%
same,outcome,astro,inactive
Nc1ncnc(Nc2ccccc2)n1,outcome,C33A,inactive
same,outcome,CAOV3,inactive
same,outcome,CASKI,inactive
same,outcome,Es-2,inactive
same,outcome,HeLa,inactive
same,outcome,Hek293T,inactive
same,outcome,JEG-3,inactive
same,outcome,PA-1,inactive
same,outcome,SKOV3,inactive
same,outcome,Tov-21-G,inactive
same,outcome,Tov112D,inactive
same,"activity, negative = cell killing",[1]; [4],-14.8%
same,"activity, negative = cell killing",[1]; [5],-23.1%
same,"activity, negative = cell killing",[1]; [7],-21.6%
same,outcome,astro,inactive
CCCOC(=O)c1ccc(N)cc1,outcome,C33A,inactive
same,outcome,CAOV3,inactive
same,outcome,Es-2,inactive
same,outcome,HeLa,inactive
same,outcome,Hek293T,inactive
same,outcome,JEG-3,inactive
same,Potency,OV90,inactive
same,outcome,PA-1,inactive
same,outcome,SKOV3,inactive
same,outcome,Tov-21-G,inactive
same,outcome,Tov112D,inactive
same,"activity, negative = cell killing",[1]; [5],-16.4%
same,Potency,[1]; tumour line C,25.9 µM (active)
same,outcome,astro,inactive
CCCC(O)C(CC)CO (stereo unspecified),outcome,C33A,inactive
same,outcome,CAOV3,inactive
same,outcome,CASKI,inactive
same,outcome,Es-2,inactive
same,outcome,HeLa,inactive
same,outcome,Hek293T,inactive
same,outcome,JEG-3,inactive
same,Potency,OV90,inactive
same,outcome,SKOV3,inactive
same,outcome,Tov-21-G,inactive
same,outcome,Tov112D,inactive
same,"activity, negative = cell killing",[1]; [4],-12.1%
same,"activity, negative = cell killing",[1]; [5],-1.2%
same,"activity, negative = cell killing",[1]; [6],-19.9%
same,"activity, negative = cell killing",[1]; [7],1.39%
same,max response,[2],7.37%
same,outcome,[3],inactive
CC(CSC(=O)c1ccccc1)C(=O)N1C[C@@H](Sc2ccccc2)C[C@H]1C(=O)O (stereo partly specified),outcome,C33A,inactive
same,outcome,CAOV3,inactive
same,outcome,CASKI,inactive
same,outcome,Es-2,inactive
same,outcome,HeLa,inactive
same,outcome,Hek293T,inactive
same,outcome,JEG-3,inactive
same,outcome,PA-1,inactive
same,outcome,Tov-21-G,inactive
same,outcome,Tov112D,inactive
same,"activity, negative = cell killing",[1]; [4],-5.59%
same,"activity, negative = cell killing",[1]; [5],5.1%
same,"activity, negative = cell killing",[1]; [6],-20.1%
same,"activity, negative = cell killing",[1]; [7],-14.7%
Cc1onc(-c2ccccc2)c1-c1ccc(S(N)(=O)=O)cc1,outcome,CAOV3,inactive
same,outcome,CASKI,inactive
same,outcome,Es-2,inactive
same,outcome,HeLa,inactive
same,outcome,Hek293T,inactive
same,outcome,JEG-3,inactive
same,Potency,OV90,inactive
same,outcome,PA-1,inactive
same,outcome,SKOV3,inactive
same,outcome,Tov-21-G,inactive
same,outcome,Tov112D,inactive
same,"activity, negative = cell killing",[1]; [4],-8.7%
same,"activity, negative = cell killing",[1]; [5],-24.2%
same,"activity, negative = cell killing",[1]; [7],-2.89%
same,outcome,astro,inactive
COC(=O)c1ccccc1C(=O)c1ccc(OCCN2CCCCC2)cc1,outcome,C33A,inactive
same,outcome,CAOV3,inactive
same,outcome,CASKI,inactive
same,outcome,Es-2,inactive
same,outcome,HeLa,inactive
same,outcome,Hek293T,inactive
same,outcome,PA-1,inactive
same,outcome,Tov-21-G,inactive
same,outcome,Tov112D,inactive
same,"activity, negative = cell killing",[1]; [4],-26.9%
same,Potency,[1]; tumour line A,7.08 µM (active)
same,Potency,[1]; tumour line C,20.6 µM (active)
same,Potency,[1]; tumour line D,12.6 µM (active)
